# Bioassay records from PubChem.
# PNC inhibitor – blocks assembly of the perinucleolar compartment; PC3M PTB-GFP, PNC prevalence imaging, 16 h; stronger effect = lower value; activity change (PNC), negative = inhibition, % at 10 µM; 3.1% of 140,000 active;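 active means readout at or below -70, meaning at least 70% loss of cells showing the perinucleolar compartment, a nuclear body marking cancer cells; inconclusive means readout between -30 and a set limit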;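 further: plate controls were DMSO wells for no effect and camptothecin positive control wells for full effect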
#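 Read-out is percentage of cells bearing a perinucleolar compartment, from automated 20x imaging of fixed, Hoechst-stained PC3M PTB-GFP cells. Cells were seeded 4 h, then exposed 16 h to compound (23 nl of library stock) in duplicate plates.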
# IMPase inh – membrane-permeable compound that blocks inositol monophosphatase; CHO-M1 cells, IP1 accumulation, HTRF TR-FRET ratio; inhibition (IP1 accumulation), % at 46.1 µM; 120,000 tested, under 10 active; AID 901; active means well fitted curve in the direction sought with a large enough effect in the signal ratio, not every such curve was filed as active; inconclusive means small, poorly fitted or top-dose-only effect, or a change in a side signal; inactive means no such curve, though single readings can be large or run the other way; the % refers to the signal ratio;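 further: cells stimulated with carbachol in lithium chloride buffer; plate controls were DMSO basal wells for no effect and reference inhibitor wells for full effect; higher means more IMPase inhibition seen as more IP1 and lower FRET ratio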
#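 Seeded CHO-M1 cells were dosed with compound at up to 46 uM, stimulated with carbachol for 30 min, then lysed in IP-One detection reagents. Higher IP1 lowers the TR-FRET signal.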
# ALOX12 inhib – 12-hLO (ALOX12) enzyme inhibition; P18054; purified 12-hLO, xylenol orange hydroperoxide absorbance; Potency, µM (highest dose often 57.1 µM), inactives show at the top dose activity change, negative = inhibition, hits mostly inhibitors; 0.12% of 150,000 active; AID 1452; further: potency means the concentration at half of the fitted maximal effect; nearly all actives have a fitted effect of over 55% in size
# Target sequence (P18054 whole entry, looked up): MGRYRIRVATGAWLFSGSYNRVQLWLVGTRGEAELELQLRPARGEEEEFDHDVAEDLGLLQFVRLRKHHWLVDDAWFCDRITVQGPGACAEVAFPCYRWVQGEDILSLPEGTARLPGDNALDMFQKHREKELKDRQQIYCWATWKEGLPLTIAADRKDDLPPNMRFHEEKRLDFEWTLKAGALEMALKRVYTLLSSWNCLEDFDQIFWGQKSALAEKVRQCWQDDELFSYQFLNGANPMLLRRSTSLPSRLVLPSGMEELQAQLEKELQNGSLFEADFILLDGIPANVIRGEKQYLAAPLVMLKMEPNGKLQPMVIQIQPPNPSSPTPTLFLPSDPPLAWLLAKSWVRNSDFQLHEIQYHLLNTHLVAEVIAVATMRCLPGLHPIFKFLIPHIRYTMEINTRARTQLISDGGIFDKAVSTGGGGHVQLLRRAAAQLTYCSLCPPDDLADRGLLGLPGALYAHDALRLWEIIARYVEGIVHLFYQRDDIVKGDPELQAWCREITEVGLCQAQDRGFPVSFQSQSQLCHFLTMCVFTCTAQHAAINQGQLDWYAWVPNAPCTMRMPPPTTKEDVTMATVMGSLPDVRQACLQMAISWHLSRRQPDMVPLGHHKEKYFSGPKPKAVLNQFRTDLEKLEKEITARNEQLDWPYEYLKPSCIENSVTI
#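 Lipoxygenase turnover measured by absorbance at 573 and 405 nm after Fe-XO development. Human 12hLO 150 nM, arachidonate 40 uM, pH 7.0 Hepes buffer with detergent; 15 min compound preincubation, 30 min reaction.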
# 15-hLO-2 inh – 15-hLO-2 (ALOX15B) enzyme inhibition | O15296 | purified 15hLO-2, xylenol orange hydroperoxide absorbance | Potency, µM (doses to about 57.1 µM), for inactives: top-dose activity change, negative = inhibition, actives largely listed as inhibitors | 0.56% of 110,000 active | AID 881; further: potency means the concentration at half of the fitted maximal effect; nearly all actives have a fitted effect of over 60% in size
#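 Enzyme 50 nM, AA 45 uM, 25 mM Hepes pH 7.5 + 0.01% Triton X-100; cpd preinc 15 min RT, rxn 90 min RT; stop/detect with 200 uM XO + 300 uM Fe(II) in 50 mM H2SO4, 30 min; A573/A405.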
# An asterisk follows results filed as active; ? = inconclusive; · = no result shown; [ ] = remark or other dose. In the library only some 3% were active in any assay of this set; here they are far more common. Unless noted, the call rests on the fitted dose curve; in most records, active means well fitted curve in the direction sought with a large enough effect; inconclusive means small, poorly fitted or top-dose-only effect, or another doubt; inactive means no such curve, though single readings can be large; an effect the other way counts as inactive or inconclusive. Unless noted, on the % scale 0 is the no-effect control and ±100 the full control effect.
SMILES,PNC inhibitor,IMPase inh,ALOX12 inhib,15-hLO-2 inh
CCCCCCCCCCCCCCC(C(=O)OC)C(O)(CC(=O)OC)C(=O)OC (configuration not stated),·,·,-7%,10%
N#C/C(=C\c1cn(CCOc2ccccc2F)c2ccccc12)C(=O)NCc1cccs1,?,·,0%,·
COc1cc(/C=N/NC(=O)c2nc(-c3ccccc3)n(-c3ccccc3)n2)ccc1O,44,10,-6%,·
CCN(c1cccc(C(F)(F)F)c1)S(=O)(=O)c1ccc2c(c1)CCN2C(C)=O,-98*,-2,1%,-1%
NNC(=O)c1ccc(Cn2cc(Br)cn2)cc1,-114*,·,4%,·
C=CCN1CCc2c(cc(O)c(O)c2Br)[C@H](c2ccccc2)C1,·,9,-26%,?
O=C(CCc1ccccc1)Nc1ccc2c(c1)OCCO2,-15,-1,-3%,-10%
CCC1(CC)Cc2ccccc2-c2nc(NCCO)[nH]c(=O)c21,-100*,-10,0%,·
CCOc1ccc2c(c1)OC(c1ccc(OC)cc1)(C(F)(F)F)NC2=O (configuration not stated),-92*,8,-1%,·
O=C(N/N=C/C=C/c1ccccc1[N+](=O)[O-])c1cc(-c2cccnc2)nc2ccccc12,-84*,-5,4%,·
COc1ccc(-c2nnn(CC(=O)NCc3ccccc3)n2)cc1OC,-119*,4,2%,·
O=Nc1ccc(NOC(=O)c2ccc(Br)cc2)cc1,53,3,6%,-7%
CCOc1ccc(NC(=O)CSc2nnc(-c3ccccc3)n2N)cc1,-3,0,1%,-22%
CC(=O)Oc1cccc(N2C(=O)C3CC=CCC3C2=O)c1 (configuration not stated),?,2,-3%,-5%
CCN=C1SC(C(=O)Nc2ccccc2)CC(=O)N1CC (configuration not stated),-85*,4,0%,-14%
Cc1cccc(C)c1OCC(=O)Nc1cccc(NC(=O)c2ccco2)c1,-119*,?,0%,·
CC(=O)N1CCC(=NNC(=O)c2cccs2)CC1,-109*,·,1%,·
COc1ccc(-n2[nH]c3c4c(ncc3c2=O)CCCCC4)cc1,·,·,0%[0.00818 µM],11%[0.0915 µM]
CC(C)(C)C(=O)NC(=S)NCCc1ccccc1,-3,9,13µM*,13µM*
CC(=O)Nc1c(O)[nH]c2ccccc12,-98*,0,3%,-4%
CCOC(=O)c1sc(/N=C/N(C)C)c(C(=O)OCC)c1C,-82*,2,-1%,-9%
C[C@H]1C2=C3C(C[C@H]4C(=O)N(c5ccccc5)C(=O)[C@H]4[C@H]3[C@@]3(Cc4ccccc4)C(=NCCc4c[nH]c5ccccc45)OC(=O)N3C2=O)[C@H]2C(=O)N(c3ccccc3)C(=O)[C@H]21 (some centres not stated),·,·,-2%,-19%
Fc1c(F)c(F)c(CSc2nc3ccccc3[nH]2)c(F)c1F,41,-1,0%,6%
CCOC(=O)c1cc2occc2n1CC(=O)N1CCCc2ccccc21,-84*,13,-17%,-20%
CC(C)(C)Nc1nc(OCC(F)(F)F)nc(OCC(F)(F)F)n1,-107*,8,-2%,7%
SMILES,PNC inhibitor,IMPase inh,ALOX12 inhib,15-hLO-2 inh
COCCNC(=O)CSc1nc(-c2ccc(F)cc2)[nH]c1-c1ccc(Cl)cc1,·,-2,·,·
CCOCCCNC(=O)c1ccccc1SC,?,21,-4%,-6%
CC(C)C(C)(C)C(C)(C)C(C)(C)S,·,·,0%,2%
COc1cc(C2C(C#N)=C(C)NC3=C2C(=O)c2ccccc23)cc(OC)c1OC (configuration not stated),-116*,6[1.84 µM],0%,12%[11.4 µM]
CN(C)c1ccc(-c2ccncc2)cc1,-18,6,-15%,2%
CC(C)Oc1cccc(C(=O)Nc2ccccc2N2CCOCC2)c1,5,0,-4%,4%
CCC(C)Oc1cccc(C(=O)Nc2ccccc2N2CCOCC2)c1 (configuration not stated),-87*,11,2%,-3%
COc1ccc(C2=CC(c3cc(OC)c(OC)c(OC)c3)NC(=S)N2)cc1 (configuration not stated),-4,2,-9%,?
